Key:
Assay in all cases: log2 ratio of Biotin-Ahx-Ub-VS probe labelling (fragment/DMSO); higher = less target engagement (more negative = stronger competition), active = hit call of the paper (q ≤ 0.05, log2 ratio ≤ -1)
Details in all cases: compound concentration: 200 uM; treatment time: 3 h
OTUD6B = biological target: T1, OTUD6B (UniProt Q8N6M0)
T1 sequence (whole entry): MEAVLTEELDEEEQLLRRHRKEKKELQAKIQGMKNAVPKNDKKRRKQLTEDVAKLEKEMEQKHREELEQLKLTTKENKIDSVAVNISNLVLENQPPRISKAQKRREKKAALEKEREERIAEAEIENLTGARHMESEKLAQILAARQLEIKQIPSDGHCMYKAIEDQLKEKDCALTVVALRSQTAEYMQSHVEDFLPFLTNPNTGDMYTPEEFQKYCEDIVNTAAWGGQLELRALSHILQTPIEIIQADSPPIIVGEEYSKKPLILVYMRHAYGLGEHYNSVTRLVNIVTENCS
Procedure, shortened: (§1)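 Labelled DUBs were enriched with NeutrAvidin, digested with LysC and trypsin, and run by diaPASEF LC-MS/MS. The labelling used Biotin-Ahx-Ub-VS at 0.5 µM final for 1 h on HEK293T lysate (495 µg per sample) previously treated in triplicate with fragment at 200 µM or vehicle for 3 h. Values are average log2 fragment/vehicle ratios by unpaired t-test on global-median-normalised Spectronaut quantities of proteins with ≥2 unique peptides.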

OTUD7B = biological target: T2, OTUD7B (UniProt Q6GQQ9)
T2 sequence (whole entry): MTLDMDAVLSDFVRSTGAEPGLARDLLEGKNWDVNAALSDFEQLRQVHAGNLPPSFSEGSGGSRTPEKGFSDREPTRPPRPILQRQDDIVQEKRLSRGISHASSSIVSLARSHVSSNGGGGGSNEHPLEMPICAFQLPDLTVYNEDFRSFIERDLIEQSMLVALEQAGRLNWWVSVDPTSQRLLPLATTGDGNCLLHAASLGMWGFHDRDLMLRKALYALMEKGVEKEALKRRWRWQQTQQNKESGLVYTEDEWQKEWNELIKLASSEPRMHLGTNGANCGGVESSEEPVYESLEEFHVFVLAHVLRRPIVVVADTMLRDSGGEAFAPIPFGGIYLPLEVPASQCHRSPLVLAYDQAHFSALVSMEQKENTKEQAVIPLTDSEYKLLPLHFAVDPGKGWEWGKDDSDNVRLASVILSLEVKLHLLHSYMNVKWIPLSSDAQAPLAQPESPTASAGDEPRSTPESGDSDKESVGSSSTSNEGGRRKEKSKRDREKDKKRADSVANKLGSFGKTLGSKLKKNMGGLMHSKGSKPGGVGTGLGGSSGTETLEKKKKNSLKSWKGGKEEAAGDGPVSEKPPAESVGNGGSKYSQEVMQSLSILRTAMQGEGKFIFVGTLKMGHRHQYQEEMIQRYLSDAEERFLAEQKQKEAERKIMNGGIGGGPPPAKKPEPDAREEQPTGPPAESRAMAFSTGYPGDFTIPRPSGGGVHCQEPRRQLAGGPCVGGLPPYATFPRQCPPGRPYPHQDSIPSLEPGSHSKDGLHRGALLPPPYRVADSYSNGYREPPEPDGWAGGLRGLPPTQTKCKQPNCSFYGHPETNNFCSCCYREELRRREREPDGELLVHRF
Procedure, shortened: as §1

PRPF8 = PRPF8 (UniProt Q6P2Q9)
Procedure, shortened: as §1

PSMD7 = biological target: T3, PSMD7 (UniProt P51665)
T3 sequence (whole entry): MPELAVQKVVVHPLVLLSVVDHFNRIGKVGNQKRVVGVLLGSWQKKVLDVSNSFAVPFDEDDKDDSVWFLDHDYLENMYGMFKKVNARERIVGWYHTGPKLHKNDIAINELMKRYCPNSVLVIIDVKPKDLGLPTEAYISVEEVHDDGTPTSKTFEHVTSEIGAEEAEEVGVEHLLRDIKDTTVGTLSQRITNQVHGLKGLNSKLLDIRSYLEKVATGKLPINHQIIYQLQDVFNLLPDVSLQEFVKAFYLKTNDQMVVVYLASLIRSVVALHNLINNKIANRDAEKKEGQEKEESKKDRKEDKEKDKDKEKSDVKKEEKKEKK
Procedure, shortened: as §1

UCHL1 = UCHL1 (UniProt P09936)
Procedure, shortened: as §1

UCHL3 = biological target: T4, UCHL3 (UniProt P15374)
T4 sequence (whole entry): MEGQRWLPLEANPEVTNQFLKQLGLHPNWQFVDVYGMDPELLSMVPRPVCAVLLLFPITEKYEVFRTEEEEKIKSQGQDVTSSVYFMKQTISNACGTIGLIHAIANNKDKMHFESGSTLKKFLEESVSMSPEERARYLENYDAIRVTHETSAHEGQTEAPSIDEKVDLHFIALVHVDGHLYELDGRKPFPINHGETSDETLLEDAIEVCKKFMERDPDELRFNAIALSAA
Procedure, shortened: as §1

UCHL5 = biological target: T5, UCHL5 (UniProt Q9Y5K5)
T5 sequence (whole entry): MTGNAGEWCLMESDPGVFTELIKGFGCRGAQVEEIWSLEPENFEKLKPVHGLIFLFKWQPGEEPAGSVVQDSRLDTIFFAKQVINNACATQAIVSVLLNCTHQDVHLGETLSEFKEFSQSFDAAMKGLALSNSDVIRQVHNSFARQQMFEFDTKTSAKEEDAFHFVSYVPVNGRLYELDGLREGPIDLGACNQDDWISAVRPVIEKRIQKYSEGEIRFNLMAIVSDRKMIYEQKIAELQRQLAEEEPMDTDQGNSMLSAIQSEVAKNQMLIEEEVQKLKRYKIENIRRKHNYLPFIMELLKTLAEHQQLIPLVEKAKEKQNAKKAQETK
Procedure, shortened: as §1

USP10 = USP10 (UniProt Q14694)
Procedure, shortened: as §1

USP15 = biological target: T6, USP15 (UniProt Q9Y4E8)
T6 sequence (whole entry): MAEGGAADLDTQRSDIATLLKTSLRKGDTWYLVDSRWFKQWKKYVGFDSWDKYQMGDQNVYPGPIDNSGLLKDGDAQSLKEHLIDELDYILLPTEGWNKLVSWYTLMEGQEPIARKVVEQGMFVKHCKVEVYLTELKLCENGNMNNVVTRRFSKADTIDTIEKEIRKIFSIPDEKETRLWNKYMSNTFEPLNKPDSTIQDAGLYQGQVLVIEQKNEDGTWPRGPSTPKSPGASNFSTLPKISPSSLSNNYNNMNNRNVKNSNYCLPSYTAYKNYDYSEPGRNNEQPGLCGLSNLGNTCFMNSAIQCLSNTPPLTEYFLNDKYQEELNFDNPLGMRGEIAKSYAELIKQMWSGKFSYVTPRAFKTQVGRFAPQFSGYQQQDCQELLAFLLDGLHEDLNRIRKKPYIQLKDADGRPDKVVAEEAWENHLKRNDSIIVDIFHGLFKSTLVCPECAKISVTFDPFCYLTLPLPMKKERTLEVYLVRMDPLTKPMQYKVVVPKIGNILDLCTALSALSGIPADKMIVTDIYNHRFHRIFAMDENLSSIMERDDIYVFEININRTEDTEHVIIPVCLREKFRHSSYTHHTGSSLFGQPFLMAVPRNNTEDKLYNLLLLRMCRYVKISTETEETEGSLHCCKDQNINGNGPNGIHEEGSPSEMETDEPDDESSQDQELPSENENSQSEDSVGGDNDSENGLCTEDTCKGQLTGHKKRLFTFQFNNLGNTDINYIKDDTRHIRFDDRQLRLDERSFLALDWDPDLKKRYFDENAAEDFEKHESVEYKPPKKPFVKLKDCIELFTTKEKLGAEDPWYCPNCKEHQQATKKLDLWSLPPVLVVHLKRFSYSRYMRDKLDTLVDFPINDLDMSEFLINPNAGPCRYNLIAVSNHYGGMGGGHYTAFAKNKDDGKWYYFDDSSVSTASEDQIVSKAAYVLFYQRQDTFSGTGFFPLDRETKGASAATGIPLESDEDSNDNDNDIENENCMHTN
Procedure, shortened: as §1

Measured: log2 ratio of Biotin-Ahx-Ub-VS probe labelling

USP10, sequence (Q14694 whole entry): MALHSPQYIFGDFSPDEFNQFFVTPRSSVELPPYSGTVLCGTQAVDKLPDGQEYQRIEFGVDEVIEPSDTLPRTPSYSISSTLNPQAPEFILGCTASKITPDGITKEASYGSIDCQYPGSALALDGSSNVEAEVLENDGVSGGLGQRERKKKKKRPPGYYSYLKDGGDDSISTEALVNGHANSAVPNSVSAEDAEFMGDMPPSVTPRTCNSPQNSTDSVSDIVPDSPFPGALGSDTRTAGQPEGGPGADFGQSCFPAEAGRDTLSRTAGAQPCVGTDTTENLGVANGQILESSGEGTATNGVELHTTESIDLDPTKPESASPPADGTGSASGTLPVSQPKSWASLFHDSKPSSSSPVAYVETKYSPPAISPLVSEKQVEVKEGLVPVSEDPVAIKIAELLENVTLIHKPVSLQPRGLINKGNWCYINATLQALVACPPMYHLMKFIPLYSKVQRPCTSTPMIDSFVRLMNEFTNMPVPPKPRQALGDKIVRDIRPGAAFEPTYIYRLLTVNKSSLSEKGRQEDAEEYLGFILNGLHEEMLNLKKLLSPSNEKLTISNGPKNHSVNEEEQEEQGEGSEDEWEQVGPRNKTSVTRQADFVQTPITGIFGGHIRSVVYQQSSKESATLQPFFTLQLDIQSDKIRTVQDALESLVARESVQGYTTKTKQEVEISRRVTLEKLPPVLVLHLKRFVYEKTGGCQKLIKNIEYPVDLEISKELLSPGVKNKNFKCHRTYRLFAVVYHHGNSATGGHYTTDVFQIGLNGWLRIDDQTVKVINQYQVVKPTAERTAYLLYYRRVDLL
UCHL1, sequence (P09936 whole entry, looked up): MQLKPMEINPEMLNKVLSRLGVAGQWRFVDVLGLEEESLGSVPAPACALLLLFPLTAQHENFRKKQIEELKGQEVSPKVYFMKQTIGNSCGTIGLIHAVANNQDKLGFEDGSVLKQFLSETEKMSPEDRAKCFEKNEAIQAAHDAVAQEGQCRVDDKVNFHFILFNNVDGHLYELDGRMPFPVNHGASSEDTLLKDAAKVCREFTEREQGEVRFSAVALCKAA

NC(=O)C1CCCCN1C(=O)CCl (centres undefined)
inactive: OTUD6B -0.175 | PRPF8 -0.153 | PSMD7 -0.146 | UCHL3 0.215 | UCHL5 -0.42 | USP10 -0.0331 | USP15 -0.0982
active: OTUD7B -1.65 | UCHL1 -1.52
